C diff HTS – inhibitors of Clostridium difficile growth. Clostridium difficile clinical isolate growth, OD600, 24 h; stronger effect = lower value. growth activity, negative = inhibition, % at 16 µg/mL (by protocol). 86,000 compounds, 0.25% hits;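 active = mean growth activity at or below -80% and every replicate also at or below -80%; inconclusive = mean at or below -80% but some replicate above -80%; inactive = mean growth activity above -80%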;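 note: 0% = DMSO wells and -100% = levofloxacin 16 µg/mL wells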
T cruzi growth-1 – T. cruzi proliferation inhibition. inhibition, % at 8.34 µM. T. cruzi beta-gal in NIH3T3, GalScreen luminescence, 90 h. 77,000 compounds, 5.9% hits;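 active = mean inhibition above about 93%, with at least 55% of replicates each passing it, limit read from the data, passing the limit was not always enough; inconclusive = only one of those two conditions holds; inactive = neither condition holds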
T cruzi growth-2 – inhibitors of T. cruzi proliferation; shares compounds with T cruzi growth-1; T. cruzi beta-gal in NIH3T3, GalScreen luminescence, 90 h; inhibition, % at 8.35 µM; 5,600 compounds, 72% hits; AID 651739;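 active = mean replicate inhibition above about 95% and at least 55% of replicates individually reaching it, limit read from the data; inconclusive = only one of the two criteria is met; inactive = neither criterion is met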
T cruzi growth-3 – Trypanosoma cruzi proliferation inhibition; inhibition, % at 2.09 µM; AID 651740; 5,600 compounds, 21% hits; T. cruzi beta-gal in NIH3T3, GalScreen luminescence, 90 h; shares compounds with T cruzi growth-1;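 active = mean inhibition above about 95%, with at least 55% of replicates also reaching it, limit read from the data; inconclusive = meets just one of the two conditions; inactive = meets neither condition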;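 note: plate controls were neutral control median for no effect and positive control median for full effect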
3T3 cytotox – kills mouse NIH/3T3 fibroblasts; AID 651742; NIH/3T3 viability, CellTiter-Glo ATP luminescence, 90 h; shares compounds with T cruzi growth-1; cytotoxicity (signal decrease), % at 8.35 µM; 5,600 compounds, 14% hits;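 active = mean signal decrease across replicates above about 35% based on untreated-well scatter, with enough replicates individually passing, limit read from the data; inconclusive = no rule stated though some were filed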;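 note: 0% = median of neutral control wells and 100% = median of positive control wells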
3T3 cytotox 2 – NIH/3T3 (mouse) viability loss; shares compounds with T cruzi growth-1; NIH/3T3 viability, CellTiter-Glo ATP luminescence, 90 h; inhibition, % at 24.9 µM; 5,600 compounds, 56% hits;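 active = mean loss of cell viability signal at or above a set limit, and enough replicates individually reaching it; inconclusive = meets only the mean limit or only the replicate share; inactive = meets neither condition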;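 note: 0% = median of neutral control wells and 100% = median of positive control wells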
* marks the source's active call; other numbers are inactive results; ? = inconclusive; . = no result shown. This excerpt belongs to a sample that is enriched for hits.

SMILES | C diff HTS | T cruzi growth-1 | T cruzi growth-2 | T cruzi growth-3 | 3T3 cytotox | 3T3 cytotox 2
CC(C)CC#Cc1ccc2c(c1)O[C@@H](CN(C)C(=O)Cc1ccccn1)[C@H](C)CN([C@H](C)CO)S2(=O)=O | -16 | 16 | . | . | . | .
C[C@@H]1CCCCO[C@H](CN(C)C(=O)Nc2cccc3ccccc23)[C@H](C)CN([C@H](C)CO)C(=O)c2cc(N(C)C)ccc2O1 | 3 | 99* | 96* | 23 | 11 | 13
C[C@H](CO)N1C[C@H](C)[C@@H](CN(C)C(=O)C2CCCCC2)OCCCC[C@H](C)Oc2ccc(NC(=O)Nc3ccc(F)cc3)cc2C1=O | -1 | 84 | . | . | . | .
C[C@@H]1CN([C@@H](C)CO)C(=O)Cc2cc(NC(=O)Nc3cccc4ccccc34)ccc2O[C@H]1CN(C)S(=O)(=O)c1cn(C)cn1 | -5 | 8 | . | . | . | .
CC=Cc1ccc2n(c1=O)C[C@H]1[C@H](CO)[C@@H](C(=O)NCCC)[C@@H]2N1CC1CC1 (mixture of isomers) | -1 | 102* | 56 | 5 | -8 | 8
CCC(=O)N1[C@H](CO)[C@@H](c2ccccc2)C12CN(C(=O)Nc1ccccc1F)C2 | -1 | . | . | . | . | .
C[C@@H]1CN([C@@H](C)CO)C(=O)c2cccc(N(C)C)c2O[C@H]1CN(C)Cc1ccc(Cl)c(Cl)c1 | -10 | 56 | . | . | . | .
CN1C(=O)c2cc(NC(=O)C3CCC3)ccc2OC[C@H]2O[C@H](CC(=O)NCC3CCCCC3)CC[C@@H]21 | 2 | . | . | . | . | .
Cc1noc(C)c1NC(=O)N(C)C[C@H]1Oc2ncc(C#CC(C)C)cc2C(=O)N([C@H](C)CO)C[C@@H]1C | 7 | 9 | . | . | . | .
C[C@H](CO)N1C[C@H](C)[C@@H](CN(C)S(=O)(=O)c2ccc(F)cc2)OCCCC[C@H](C)Oc2ccc(NS(=O)(=O)c3ccc(F)cc3)cc2C1=O | -5 | 98* | 96* | 40 | 66* | 59*
Cc1ccc(S(=O)(=O)Nc2ccc3c(c2)C(=O)N([C@@H](C)CO)C[C@H](C)[C@@H](CN(C)Cc2ccc(-c4ccccc4)cc2)O3)cc1 | 33 | ? | 103* | 95 | 22 | 87*
CCN1[C@H](C(=O)OC)[C@@H](CO)[C@@H]2Cn3c(ccc(-c4cccc(C(=O)N(C)C)c4)c3=O)[C@@H]21 | 4 | 96* | -38 | -44 | -12 | -14
C[C@@H](O)C#Cc1ccc([C@@H]2[C@@H](CO)N3CCCCN(S(=O)(=O)c4ccccc4)C[C@@H]23)cc1 | -10 | 117* | 41 | 9 | 10 | 26*
C[C@H](CO)N1C[C@H](C)[C@H](CN(C)C(=O)Nc2ccc(C(F)(F)F)cc2)OCCCC[C@H](C)Oc2ccc(NC(=O)NC3CCCCC3)cc2C1=O | -2 | 122* | ? | 106* | 11 | 4
C[C@@H]1CN([C@H](C)CO)C(=O)c2cc(C#C[C@@H](C)O)cnc2O[C@@H]1CN(C)C(=O)Cc1ccccn1 | -1 | 6 | . | . | . | .
O=C(C[C@@H]1C[C@@H]2c3cc(NC(=O)C4CCOCC4)ccc3O[C@@H]2[C@@H](CO)O1)NCc1ccc(Oc2ccccc2)cc1 | . | 31 | . | . | . | .
CCNC(=O)C[C@@H]1CC[C@H]2[C@@H](COc3ccc(NC(=O)Cc4ccccc4)cc3C(=O)N2C)O1 | 0 | 105* | 104* | 4 | 15 | 23
C[C@@H]1CN([C@H](C)CO)C(=O)c2cc(-c3ccccc3F)cnc2O[C@@H]1CN(C)C(=O)C1CC1 | . | 17 | . | . | . | .
CN1c2ccc(C#Cc3cccnc3)cc2[C@@H]2[C@@H](CCN2S(=O)(=O)c2ccc(F)cc2)[C@H]1CO | -6 | 85 | . | . | . | .
CC=Cc1ccc2n(c1=O)C[C@@H]1[C@@H](CO)[C@H](C(=O)NCCC)[C@H]2N1CC1CC1 (mixture of isomers) | -1 | 102* | 31 | -45 | 14 | -15
COCC(=O)N(C)C[C@H]1Oc2cc(-c3ccc(F)cc3)ccc2S(=O)(=O)N([C@@H](C)CO)C[C@H]1C | -3 | 21 | . | . | . | .
C[C@H](O)C#Cc1ccc2c(c1)O[C@@H](CN(C)Cc1cccnc1)[C@H](C)CN([C@@H](C)CO)S2(=O)=O | 0 | 28 | . | . | . | .
C[C@@H]1CN([C@@H](C)CO)S(=O)(=O)c2ccc(C#Cc3ccc(F)cc3)cc2O[C@H]1CN(C)C(=O)NC1CCCCC1 | -1 | 84 | . | . | . | .
Cc1noc(C)c1NC(=O)Nc1ccc2c(c1)C(=O)N([C@@H](C)CO)C[C@@H](C)[C@H](CN(C)Cc1ccc(C(F)(F)F)cc1)OCCCC[C@H](C)O2 | 11 | 85 | . | . | . | .
Cc1cccc(-c2ccc([C@H]3[C@@H](CO)N4CCCCN(C(=O)c5cccnc5)C[C@H]34)cc2)c1 | 0 | 114* | 96* | 75 | 10 | ?
SMILES | C diff HTS | T cruzi growth-1 | T cruzi growth-2 | T cruzi growth-3 | 3T3 cytotox | 3T3 cytotox 2
COc1ccc2c3c([nH]c2c1)[C@H](CO)N(Cc1nccs1)CC31CCN(C(=O)C2CC2)CC1 | -4 | . | . | . | . | .
C[C@@H]1CCCCO[C@@H](CN(C)S(=O)(=O)c2ccc(Cl)cc2)[C@H](C)CN([C@H](C)CO)C(=O)c2cc(NS(=O)(=O)c3ccc(Cl)cc3)ccc2O1 | 1 | 62 | . | . | . | .
COc1ccccc1NC(=O)N1CCCCN2[C@H](C1)[C@H](c1ccc(C#Cc3ccccc3)cc1)[C@@H]2CO | 4 | 114* | 104* | 80 | 27 | 30*
O=C(C[C@H]1CC[C@H]2[C@@H](COC[C@@H](O)CN2C(=O)Nc2ccc(Cl)c(Cl)c2)O1)NCc1ccc(F)cc1 | -53 | -49 | . | . | . | .
C[C@H](CO)N1C[C@H](C)[C@@H](CN(C)C(=O)C2CCCCC2)Oc2ncc(C#CCc3ccccc3)cc2C1=O | 16 | ? | 94 | -19 | 17 | 106*
O=C(C[C@@H]1C=C[C@@H](NC(=O)Nc2ccccc2F)[C@H](CO)O1)NCc1ccccc1 | -3 | . | . | . | . | .
C[C@@H]1CN([C@H](C)CO)C(=O)c2cc(NC(=O)C3CCCCC3)ccc2O[C@H]1CN(C)S(C)(=O)=O | -2 | -21 | . | . | . | .
COc1cccc(S(=O)(=O)N(C)C[C@@H]2Oc3cc(Br)ccc3S(=O)(=O)N([C@@H](C)CO)C[C@@H]2C)c1 | 7 | . | . | . | . | .
COc1ccc(S(=O)(=O)N2C[C@@H](O)COC[C@@H]3O[C@H](CC(=O)N[C@@H]4CCN(Cc5ccccc5)C4)CC[C@H]32)cc1 | 1 | 81 | . | . | . | .
O=C(Cc1ccncc1)N1CC[C@@H]2[C@H](CO)Nc3ccc(-c4ccccc4F)cc3[C@@H]21 | -2 | 112* | 107* | 69 | 17 | ?

Bioassay records (PubChem)
